Experimental data: PubChem BioAssay AID778 (Sanford-Burnham Center for Chemical Genomics, 2007)
Screen size: about 96,000 compounds; about 20,000 (21%) were called active.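 How the source made its calls: active means CYP2C19 inhibition above a set limit at 5 µM in the primary screen (cut at about 50% in these data); inactive means the rest.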 A selection follows.

target: Cytochrome P450 2C19 (Homo sapiens) (UniProt P33261); test: blockers of cytochrome P450 2C19 activity – biochemical, luminescence, ADME assay, primary screen (AID 778); details: CYP2C19 Supersomes, luciferin-H EGE luminescence, 30 min; at 5 µM; active compounds read high;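 further: plate controls were negative control wells for no effect and 2.5 mM tranylcypromine positive control for full effect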
Sequence (P33261 whole entry, looked up): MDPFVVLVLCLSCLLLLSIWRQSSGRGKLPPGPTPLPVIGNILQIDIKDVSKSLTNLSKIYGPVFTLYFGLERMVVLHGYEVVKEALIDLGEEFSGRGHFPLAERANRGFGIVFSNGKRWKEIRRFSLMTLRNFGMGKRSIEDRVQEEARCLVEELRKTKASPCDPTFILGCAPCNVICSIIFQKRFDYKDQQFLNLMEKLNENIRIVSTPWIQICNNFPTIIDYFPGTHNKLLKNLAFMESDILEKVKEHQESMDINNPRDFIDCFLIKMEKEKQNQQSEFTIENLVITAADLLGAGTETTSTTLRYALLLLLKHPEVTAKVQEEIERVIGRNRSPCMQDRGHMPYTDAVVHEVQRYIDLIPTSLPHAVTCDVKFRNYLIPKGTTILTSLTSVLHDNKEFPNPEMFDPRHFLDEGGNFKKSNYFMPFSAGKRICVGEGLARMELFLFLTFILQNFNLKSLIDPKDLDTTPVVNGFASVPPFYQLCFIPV

inhibition, inactive:
CCN(CC)C(=O)CSC1c2ccccc2C(=O)N1c1ccccc1 (centres undefined) 49.3%, COCc1cc(C)nc(Nc2cc(C)ccc2C)c1C#N 19.8%, Cc1nnc(C)n1/N=C/c1ccc(C(C)C)cc1 10.5%, Cc1ccc(Cc2cnc(N)s2)o1 8.3%, Cc1ccccc1NC(=S)Nc1cccc([N+](=O)[O-])c1 46.2%, CCOC(=O)c1cnc(-c2ccccc2)nc1Oc1ccc(C)cc1 35.2%, CCCc1ccc(-c2c(C)sc(NC(=O)c3ccnn3C)c2C#N)cc1 23.9%, Cc1sc(NC(=S)NC(=O)c2cccs2)nc1-c1ccc(CC(C)C)cc1 4.5%, CCC1(CC)Cc2ccccc2-c2nc3ccccc3c(=O)n21 13.4%, Fc1ccc(CNc2nc3ccccc3n3nnnc23)cc1 6%, CC(C)CNS(=O)(=O)c1ccc(OCC(=O)Nc2ccc3c(c2)OCO3)c(Cl)c1 -1%, Cc1ccc(NC(=O)CSc2nnc(-c3cnccn3)n2Cc2ccco2)cc1C 5.5%, CC1(C)CC(=O)C(C2=NC(C)(C)Cc3ccccc32)=C(O)C1 13.7%, C/C(=N\NC(=O)c1ccccc1C)c1ccc(N2CCOCC2)cc1 3.2%, Cn1c(=O)c2c(ncn2CC(COCc2ccccc2Cl)OCc2ccccc2Cl)n(C)c1=O (centres undefined) 49.2%, O=C1CCCN1CCCNc1ncnc2c1[nH]c1ccccc12 39%, O=C(CSc1n[nH]c(-c2cccnc2)n1)Nc1ccnc2ccccc12 15%, O=C(COc1ccc(Cl)cc1)NCCC1=CCCCC1 26.8%, CCCCNC(=O)C(=O)c1ccccc1NC(C)=O 13%, COc1cccc(-n2c(Cc3cc(=O)[nH]c(=O)[nH]3)nnc2SCC(=O)Nc2ccccc2)c1 -8.7%, COc1ccc(C(=O)Nc2cc(C)ccc2NC(=O)COc2ccccc2)cc1 17%, CCOC(=O)c1ccccc1NC(=O)CC1Nc2ccccc2NC1=O (centres undefined) 8.5%, c1cc(-n2cnnn2)ccc1NC1=NCCC1 -15.7%, CCOC(=O)c1c(C)[nH]c(C(=O)NCc2ccccc2OC)c1C 44.3%, COc1ccccc1/C=C/C1=NC(=C\N(C)C)/C(=O)O1 19.5%, O=C(COC(=O)CCC(=O)c1cccs1)NCc1ccco1 5.2%, Cc1cc2nc(-c3ccc(NC(=O)c4cccnc4)cc3)oc2cc1C -3.8%, O=C(OC1CCOC1=O)c1ccc(-c2nc3ccccc3s2)s1 (centres undefined) 11.3%, COc1cccc(N2CCN(C3CC(=O)N(c4ccc(Cl)cc4)C3=O)CC2)c1 (centres undefined) -17.1%, O=C1Nc2c(Br)cc(Br)cc2C1(O)N1CCOCC1 (centres undefined) 41.6%, CCCC(C)C(=O)Nc1ccc(NC(C)=O)cc1 (centres undefined) -6.8%, Cc1ccc(N(NC(=O)C(C)(C)O)C(=O)c2ccccc2)cc1C 14.9%, CCOc1ccc(CN(Cc2ccco2)C(c2cccs2)c2nnnn2C(C)(C)C)cc1 (centres undefined) 47.8%, Cc1cc(C)c(C#N)c(SCc2[nH]nc3c2C(c2ccccc2)C(C#N)=C(N)O3)n1 (centres undefined) -13.6%, O=C(NCc1ccco1)c1ccc(CS(=O)(=O)Cc2ccc(F)cc2)o1 42.4%, CCN(CC)CCN1C(=O)C(=O)/C(=C(/O)c2ccccc2)C1c1ccccc1F (centres undefined) -0.3%, CC1=C(C(=O)Nc2ccc(Cl)cc2)C(c2ccco2)NC(=O)N1 (centres undefined) 18.4%, CCCn1nnc2sc3c(c2c1=O)CCC(C)C3 (centres undefined) 28.3%, O=C(COC(=O)CCc1c[nH]c(=O)[nH]1)Nc1ccccc1Cl -10%, CN1CCN(S(=O)(=O)c2ccc(N3CCN(S(=O)(=O)c4cccs4)CC3)nc2)CC1 -25.5%, CCC(C)Sc1nc(C)nc2c1c(=O)n(C)c(=O)n2C (centres undefined) 32.5%, COC(=O)c1ccc(/C=N\n2c(C)nnc2C)cc1 8.4%, CC(C)(CNC(=O)c1cc(=O)[nH]c2ccccc12)N1CCOCC1 4.2%, CC(=O)OCc1cc(=O)n(C)c(=O)n1C 1.9%, CC(C)(C)c1cc2cccnc2n1Cc1cccc(F)c1 14.8%, Cc1nc2ccc(S(=O)(=O)NCC(=O)NCCN3CCCCC3C)cc2s1 (centres undefined) 5.2%, CN=C1SC(CC(=O)Nc2ccc(C(=O)O)cc2)C(=O)N1C (centres undefined) -4.9%, Cc1ccc(OCC(=O)Nn2cnc3ccccc32)cc1 17.2%, C=C(C)Cn1c(N2CCN(CC)CC2)nc2c1c(=O)[nH]c(=O)n2C -24.3%, Cn1cccc1C(=O)NC(=O)COC(=O)Cc1coc2ccc3ccccc3c12 31.8%, COc1ccc2oc(=O)c(C(=O)N3CCN(c4ccccc4F)CC3)cc2c1 9.7%, CCCCCCn1c(SCC(=O)c2ccccc2)nc2c1c(=O)[nH]c(=O)n2C -16.1%, CCCNC(=O)N1CCN(C(=O)NCCC)CC1 4.5%, O=C(Nc1cc2c3c(c1)C1CCCC1CN3CC1CCCC21)c1ccc([N+](=O)[O-])cc1 (centres undefined) 28.2%, CC1CCCCC1NC(=O)CCS(=O)(=O)c1cccc2nonc12 (centres undefined) 27.7%, COc1ccc(N2C(=O)C3CCCN3C2c2cccs2)cc1 (centres undefined) 29.5%, CCN(CC)CCNC(=O)CCCCCn1c(=O)[nH]c2cc(C(=O)OC)ccc2c1=O 0%, CCCc1cc(=O)oc2c(C)c(O)c(CN3CCCCC3)cc12 44.5%, O=C(O)c1cccnc1NC1CCCC1 6.9%, O=C(CN1CCOCC1)Nc1c(-c2ccccc2)c2cc(Br)ccc2[nH]c1=O 4.9%, COc1ncnc2sc3c(c12)CCCC3 36.6%, O=C(c1ccco1)N1CCN(C(=O)c2ccc(COc3ccc(F)cc3)o2)CC1 25.1%, C1=C(CCNc2ncnc3c2cnn3-c2ccccc2)CCCC1 9.8%, COc1cc2c(cc1OC)CN(C(=O)c1cc(=O)c3ccccc3o1)CC2 19.7%, Fc1ccc(OCc2nn3c(Cn4nnc5ccccc54)nnc3s2)cc1 26.6%, CCOc1ccc(NC(=O)C2CC(=O)N=C(N)S2)cc1 (centres undefined) -0.4%, Cc1ccccc1C(=O)N1CCC(C(=O)Nc2ccc(S(=O)(=O)N(C)C(C)C)cc2)CC1 25.1%, NC(=O)C1CCN(C(=O)c2ccc(-c3ccccc3)cc2)CC1 9.6%, Fc1ccc(-c2nnc(CSc3nnc(-c4ccc5c(c4)OCO5)o3)o2)cc1 -7.5%, COc1ccc2oc(=O)c(C(=O)O)cc2c1 -14.5%, COc1cc(/C=N/NC(=O)Nc2ccccc2)ccc1OCCOc1ccccc1C 4.8%, CN(c1nc2ccccc2n2c(-c3ccco3)nnc12)S(=O)(=O)c1ccccc1 1.3%, COc1ccc(-c2cc(C(=O)NC(C(=O)O)C(C)C)c(C)o2)cc1OC (centres undefined) 6.4%, CCOC(=O)c1[nH]c2c(c1C)C(=O)CC(c1ccc(N(C)C)cc1)C2 (centres undefined) 6.7%, O=S(=O)(NCc1ccccc1Cl)c1cnc[nH]1 22.3%, O=C(Nc1ccccc1)c1ccc2nsnc2c1 18.4%, O=C(O)CSCc1nc2ccccc2s1 -10.2%, Cc1ccc(CNC(=O)C2CCCN2C(=O)NCc2ccccc2)cc1 (centres undefined) 0.7%, O=C(CC1Oc2ccccc2NC1=O)NCCCN1CCN(Cc2ccccc2)CC1 (centres undefined) -1.2%, CN(C)/C=C1/C(=O)Nc2ccccc21 -9.6%

inhibition, active:
CCN(CCCNC(=O)C1CCN(S(=O)(=O)c2cnc[nH]2)CC1)c1ccccc1 70.9%, CCCCN=C(N)/C(C(=O)OCC)=C(\O)c1ccc(OC)cc1 54.8%, Cc1noc(C)c1S(=O)(=O)N(CC(=O)Nc1ccc2c(c1)OCCO2)c1ccc(C(C)C)cc1 55.8%, COc1ccccc1-n1nnnc1S(=O)(=O)Cc1ccc(Cl)cc1 58.4%, CCCCOC(=O)c1[nH]c(C)c(C(=O)OC)c1C 81.6%, OC(COc1ccccc1)Cn1cc(Br)cn1 (centres undefined) 54.1%, CN(CCc1ccccn1)S(=O)(=O)c1ccc2c3c(cccc13)C(=O)N2 93.6%, Cc1cc(C)c(C#N)c(SCc2ccc3c(c2)OCO3)n1 96.5%, COc1cc(C(=O)N2CCN(C/C=C/c3ccccc3)CC2)cc(OC)c1C 68.8%, O=S(=O)(NCCNS(=O)(=O)c1ccccc1)c1ccccc1 89%, O=C(NCc1ccccc1)[C@@H]1CSC2c3ccccc3C(=O)N21 (some centres undefined) 81.2%, COc1ccccc1N1CCN(C(=O)c2cn(-c3ccccc3)nc2-c2cccnc2)CC1 93.8%, CCOc1cccc(=O)c2c(C)n(CC3CCCO3)c(C)c12 (centres undefined) 92.1%, O=C(CN1CCN(c2nc(-c3ccccc3)cs2)CC1)NCc1ccc2c(c1)OCO2 91.6%, Cc1nc(CNS(=O)(=O)c2ccc(Oc3ccccc3)cc2)cs1 73.1%, Clc1ccc(C2CC(c3cccs3)n3ncnc3N2)cc1Cl (centres undefined) 81.9%, O=C(NCc1cccnc1)c1ccc(CS(=O)(=O)c2ccc(Br)cc2)o1 100%, Cc1cc(SCC(=O)c2ccccc2)nc(SCC(=O)c2ccccc2)n1 53.4%, O=C(CCCn1c(SCC(=O)c2ccccc2)nc2ccccc2c1=O)NCC1CCCO1 (centres undefined) 58.1%
